rCAG RNA binder: r(CAG) repeat RNA binding. TO-PRO-1 dye displacement fluorescence. inhibition, % at 3 µM. 370,000 compounds, 1.3% hits. AID 651821;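 active = inhibition above the plate cutoff, the mean of all test compounds on that plate plus 3 SD, cut at about 35% in these data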;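 also: higher means more dye released from RNA so lower well fluorescence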
ADAM17 inh: inhibits human ADAM17. recombinant ADAM17, EDANS/DABCYL FRET peptide cleavage. inhibition, % at 6.95 µM. P78536. AID 720648. 370,000 compounds, 0.83% hits;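 active = inhibition above the mean of compounds lying between control limits plus 3 SD, set per campaign, cut at about 8.5% in these data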
AHR act: activators of human aryl hydrocarbon receptor | activation, % at 5 µM | AID 2796 | P35869 | 320,000 compounds, 2.5% hits | AHR-responsive luciferase reporter cells, luminescence; in the data active = activation above about 47%
GRIN3A LBD mod: modulators (binders) of human NR3A ligand-binding domain; NR3A LBD differential scanning fluorimetry, Tm shift; 0% = protein alone, 100% = glycine-bound protein; 340,000 compounds, 2.5% hits; Tm shift relative to glycine control, % at 25 µM;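 active = melting temperature shift of at least 10% of the positive control shift, at one fixed dose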
proKLK7 act: activates the human kallikrein-7 zymogen; activation, % at 7 µM; AID 652039; P49862; 370,000 compounds, 0.9% hits; purified proKLK7, EDANS-DABCYL substrate fluorescence; 100% is mature enzyme control, 0% vehicle;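 active = activation above the mean of all tested compounds plus 3 SD, computed per campaign excluding outliers beyond control limits, cut at about 13% in these data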
ADAM10 inh: ADAM10 inhibition, QFRET primary screen. O14672. recombinant ADAM10, EDANS/DABCYL FRET peptide cleavage, 3 h. inhibition, % at 7 µM. 370,000 compounds, 0.62% hits. AID 720582;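 active = inhibition above a per-campaign cutoff equal to the mean of compounds falling between control-based bounds plus 3 SD, cut at about 20% in these data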
ADAM10 confirm: confirmation of inhibitors of human ADAM10. AID 743208. 2,100 compounds, 1% hits. ADAM10 QFRET peptide cleavage, EDANS fluorescence. shares compounds with ADAM10 inh. inhibition, % at 6.95 µM;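 active = inhibition above about 20% chosen separately for each screening run, limit read from the data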
ADAM17 ctr: inhibits human ADAM17 in ADAM10 exosite counter-screen; ADAM17 QFRET peptide cleavage, EDANS fluorescence; AID 743214; inhibition, % at 6.95 µM; 2,100 compounds, 0.5% hits; shares compounds with ADAM10 inh;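 active = mean triplicate inhibition above the solvent-only control wells' mean plus 3 SD, cut at about 12% in these data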
ADAM10 ctr: inhibits human ADAM10 in ADAM17 exosite counter-screen; shares compounds with ADAM17 inh; recombinant ADAM10, EDANS/DABCYL FRET peptide cleavage, 3 h; inhibition, % at 6.95 µM; 2,900 compounds, 47% hits; AID 743256;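 active = mean inhibition over the triplicate runs exceeds the activity threshold set in the earlier primary screen, cut at about 20% in these data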
ADAM17 confirm: confirmation of inhibitors of human ADAM17 | shares compounds with ADAM17 inh | recombinant ADAM17, EDANS/DABCYL QFRET peptide cleavage | inhibition, % at 6.95 µM | 2,900 compounds, 65% hits | AID 743257;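 active = mean inhibition across replicates above the hit cutoff set in the primary screen, cut at about 8.5% in these data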
Each line names hits and unclear results; the compound was inactive in the other large screens (follow-up assays come after a bar, where shown). Rows were chosen to be rich in hits. Some 7% of all compounds tested hit in one or more screens of this group.

COc1cc(/C=C/C=C2/CC/C(=C/C=C/c3ccc(O)c(OC)c3)C2=O)ccc1O	rCAG RNA binder 80, ADAM17 inh 17, ADAM10 inh 22 (no result: AHR act) | ADAM10 confirm inactive | ADAM17 ctr inactive | ADAM10 ctr inactive | ADAM17 confirm inactive
COc1ccc(CCNc2oc(COc3ccc(F)cc3)nc2C#N)cc1	ADAM17 inh 10, ADAM10 inh 24 | ADAM10 confirm inactive | ADAM17 ctr inactive | ADAM10 ctr 33 | ADAM17 confirm 18
Cc1ccc(S(=O)(=O)N2CC[C@@]3(Cc4ccccc4)Cc4ccccc4C[C@@H]23)cc1	none (no result: rCAG RNA binder, AHR act, GRIN3A LBD mod, proKLK7 act)
O=C(NCCc1c[nH]c2ccccc12)OCc1cn(-c2ccc(F)cc2)nn1	none (no result: AHR act, GRIN3A LBD mod)
CC(C)C[C@H](NC(=O)C1CC1)C(=O)N1CCC[C@H]1C(=O)NCc1ccccc1	none (no result: AHR act, GRIN3A LBD mod)
c1ccc(-c2csc(Nc3ncccn3)n2)cc1	none
CCOC(=O)c1c(NC(=O)CSc2nnc(C)s2)sc2c1CCCCC2	none
Cc1cc(Cl)ccc1NC(=S)NCCc1ccc(Cl)cc1	ADAM17 inh 9.8, ADAM10 inh 25 | ADAM10 confirm inactive | ADAM17 ctr inactive | ADAM10 ctr inactive | ADAM17 confirm inactive
CCN(CC)S(=O)(=O)c1cccc(C(=O)Oc2cccc(NC(=O)c3cccs3)c2)c1	ADAM17 inh 9.3, ADAM10 inh 27 | ADAM10 confirm inactive | ADAM17 ctr inactive | ADAM10 ctr 22 | ADAM17 confirm 13
CC(O/N=C/c1ccccc1OC(F)F)C(=O)Nc1cccc(S(=O)(=O)N2CCOCC2)c1 (centres undefined)	ADAM17 inh 10.1, ADAM10 inh 19.8 | ADAM10 confirm inactive | ADAM17 ctr inactive | ADAM10 ctr inactive | ADAM17 confirm inactive
Cc1nnc(NC(=O)c2ccc(-c3ccc([N+](=O)[O-])cc3)o2)s1	none
O=C(Nc1cccc2cccnc12)c1csc([C@@H]2O[C@H](CO)[C@H](O)[C@H](O)[C@H]2O)n1	none (no result: AHR act, GRIN3A LBD mod)
Cc1cccc(OCCCSc2nc3ccccc3[nH]2)c1	ADAM17 inh 10.1, ADAM10 inh 21.2 | ADAM10 confirm inactive | ADAM17 ctr inactive | ADAM10 ctr inactive | ADAM17 confirm 9.8
Cc1ccc(C(=O)NNC(=S)NC(=O)c2ccc(Cl)cc2)cc1	ADAM17 inh 12.4, ADAM10 inh 19.8 | ADAM10 confirm inactive | ADAM17 ctr inactive | ADAM10 ctr inactive | ADAM17 confirm inactive
NC(=O)[C@H]1CC2(CC(c3cccc(NC(=O)COc4ccc(Cl)cc4)c3)=NO2)CN1C(=O)c1ccc(Cl)cc1 (some centres undefined)	ADAM17 inh 14, ADAM10 inh 36 | ADAM10 confirm inactive | ADAM17 ctr inactive | ADAM10 ctr 37 | ADAM17 confirm 22
CCCc1ccc(OC(=O)c2cccs2)cc1	none
CN1CCN(c2ccc([N+](=O)[O-])c(-n3nc(-c4ccccc4)c4ccccc4c3=O)c2)CC1	ADAM17 inh 13, ADAM10 inh 20 | ADAM10 confirm inactive | ADAM17 ctr inactive | ADAM10 ctr inactive | ADAM17 confirm 9.7
COc1ccc(N(CC(=O)Nc2ccc(F)cc2)S(=O)(=O)c2ccccc2[N+](=O)[O-])c(OC)c1	ADAM17 inh 11.2, ADAM10 inh 24.8 | ADAM10 confirm inactive | ADAM17 ctr inactive | ADAM10 ctr 32.1 | ADAM17 confirm 14.1
CCOC(=O)c1ccc(NC(=O)Cn2nnc(-c3ccccc3C)n2)cc1	ADAM17 inh 10.3, GRIN3A LBD mod 13.1, ADAM10 inh 22.0 | ADAM10 confirm inactive | ADAM17 ctr inactive | ADAM10 ctr 41.1 | ADAM17 confirm 23.7
O=C(CSc1nnc(-c2cccnc2)n1-c1ccc(Cl)cc1)c1ccc(F)cc1	none (no result: AHR act, GRIN3A LBD mod)
COc1ccc(-c2cc3nc(C)cc(C)n3n2)cc1	none

Screening results from PubChem BioAssay.
